# Bioassay records from PubChem.
# Shown are actives, neighbours in structure and some others; about 5.8% of the full set was active somewhere.
# ALOX12 inh: inhibitors of human 12S-lipoxygenase ALOX12 | Potency, µM (series often up to 108 µM), inactives show at the top dose activity change, negative = inhibition, hits mostly inhibitors | purified 12hLO, xylenol orange hydroperoxide absorbance | 580,000 compounds, 1.1% hits; note: % is set by controls: 0 for no effect and ±100 for the full control effect
# Target sequence (P18054 whole entry, looked up): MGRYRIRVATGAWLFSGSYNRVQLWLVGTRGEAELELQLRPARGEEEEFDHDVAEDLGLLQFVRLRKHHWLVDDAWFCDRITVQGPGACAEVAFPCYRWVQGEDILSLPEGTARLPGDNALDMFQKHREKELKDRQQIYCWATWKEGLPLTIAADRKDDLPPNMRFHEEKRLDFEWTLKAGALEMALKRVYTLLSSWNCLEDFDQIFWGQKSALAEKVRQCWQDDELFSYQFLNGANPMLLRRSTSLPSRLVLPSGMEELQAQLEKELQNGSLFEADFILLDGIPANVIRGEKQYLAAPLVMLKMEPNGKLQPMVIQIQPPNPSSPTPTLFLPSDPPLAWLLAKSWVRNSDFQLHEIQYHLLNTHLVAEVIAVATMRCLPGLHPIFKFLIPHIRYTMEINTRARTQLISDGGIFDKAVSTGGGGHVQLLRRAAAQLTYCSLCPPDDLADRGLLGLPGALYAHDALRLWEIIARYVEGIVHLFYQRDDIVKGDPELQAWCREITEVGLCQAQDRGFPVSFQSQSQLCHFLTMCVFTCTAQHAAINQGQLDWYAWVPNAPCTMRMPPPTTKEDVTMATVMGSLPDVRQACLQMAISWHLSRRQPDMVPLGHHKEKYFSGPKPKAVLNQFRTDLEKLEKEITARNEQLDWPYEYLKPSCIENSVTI
#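 Purified human 12hLO at 150 nM in 25 mM Hepes, 0.01% Triton X-100, pH 7.0, preincubated 15 min at room temperature with compound. Reaction started with 40 uM arachidonic acid, 30 min at room temperature. Hydroperoxide measured by Fe-xylenol orange, 573/405 nm absorbance ratio.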
# SW480 rerep: DNA re-replication induction in SW480 cells. SW480 DNA re-replication, Hoechst DNA content imaging, 48 h. Potency, µM (titrated, usually from 46.1 µM), for the others: at the highest dose re-replication activation, usual class: activators. 340,000 compounds, 1.8% hits. AID 624297; note: % of control where 0% means no effect; nearly all actives have a fitted effect of over 55% in size
#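 Treated cells incubate 48 hr (37 C, 5% CO2), are stained 40 min with Hoechst, and nuclear fluorescence is enumerated; a rise in nuclei with high DNA signal marks re-replication.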
# PINK1 modulator: modulators of PINK1 expression | PINK1 immunofluorescence, high-content cytometry, 24 h | AID 624263 | Potency, µM (top dose mostly 76.6 µM), for the others: top-dose activation (PINK1 increase), most hits filed as activators | 410,000 compounds, 0.2% hits; active = well fitted activation curve with a large enough effect; inconclusive = small, poorly fitted or top-dose-only effect; cell line not stated here; note: % of control where 0% means no effect; nearly all actives have a fitted effect of over 65% in size
#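 Stable cell line, 250 cells/well, 12 h attachment; compounds pinned at 5 concentrations, 24 h; CCCP control. Fixed with nuclear dye, primary antibodies 12 h at 10 degrees C, secondary plus cell stain; laser-scanning cytometer read.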
# KB-V1 MDR tox: kills drug-selected multidrug resistant KB-V1 cells. KB-V1 MDR cells viability, CellTiter-Glo, 72 h. Potency, µM (series often up to 46.1 µM), usual class: cytotoxic. 400,000 compounds, 3.4% hits; note: % is set by controls: 0 for no effect and ±100 for the full control effect; nearly all actives have a fitted effect of over 60% in size
#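 In this primary screen, KB-V1 cells overexpressing P-gp are incubated with library compounds (lowest to highest concentration) for 72 h at 37 degrees C before a luminescent ATP viability read.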
# MCF10A rerep: inducers of DNA re-replication in MCF 10A breast cells. MCF 10A DNA re-replication, Hoechst nuclear intensity, 48 h. Potency, µM (series often up to 46.1 µM), inactives show at the highest dose activity, positive = re-replication, actives largely listed as activators. 350,000 compounds, 2.9% hits. AID 624296; note: % of control where 0% means no effect; nearly all actives have a fitted effect of over 50% in size
# KB-3-1 cytotox: KB-3-1 parental cell cytotoxicity; Potency, µM (top dose mostly 46.1 µM), hits mostly cytotoxic; KB-3-1 viability, CellTiter-Glo ATP luminescence, 72 h; 400,000 compounds, 1.4% hits; note: % is set by controls: 0 for no effect and ±100 for the full control effect; nearly all actives have a fitted effect of over 60% in size
#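 Multi-concentration cytotoxicity screen in KB-3-1 cells grown in DMEM lacking phenol red with 10% FBS. After 72 h at 37 °C with compound, ATP-dependent luminescence was recorded.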
# Active calls of the source: *; i = inactive; ? = inconclusive; / = no result shown; [ ] = dose if it differs, or a comment. Unless noted, calls come from the whole dose curve; as a rule, active = well fitted curve in the direction sought with a large enough effect; inconclusive = small, poorly fitted or top-dose-only effect, or another doubt; inactive = no such curve, though single readings can be large; an effect the other way counts as inactive or inconclusive. Potency is the fitted concentration of half-maximal effect.
SMILES,ALOX12 inh,SW480 rerep,PINK1 modulator,KB-V1 MDR tox,MCF10A rerep,KB-3-1 cytotox
O=C(c1cccs1)n1nc(-c2ccccc2)nc1NCc1ccc(F)cc1,-9%,1%,-1%[38.3 µM],13µM*,72%,?
O=C(NCc1ccco1)c1cnn2c(C(F)F)cc(-c3ccccc3)nc12,-9%,17%,10%,i,8.2µM*,i
Cc1noc2nc(C(C)C)cc(C(=O)NC3CCCc4c3[nH]c3ccccc43)c12 (stereo unspecified),32µM*,/,/,/,/,/
COc1ccccc1-c1cc2c(nc1-c1ccccc1)nc(C(=O)NCCN(C)C)n2C,-3%[176 µM],/,/,/,/,/
COc1ccc(CNC(=O)c2cccc(OCc3ccccc3)c2)cc1,6%,/,/,/,/,/
CCCCC(=Nc1ccccc1OC)C1=C(O)CC(c2ccccc2)CC1=O (stereo unspecified),-16%,-15%,4%,i,16%,i
Cc1ccc2nc(N/N=C/c3ccccc3C#N)nc(-c3ccccc3)c2c1,0%,?,0%,?,13µM*,i
Nc1nc(N)c(N=Nc2ccc(S(N)(=O)=O)cc2)c(=O)[nH]1,40µM*,2%,1%,i,-9%,i
O=C(c1cccs1)N(C1CCCCC1)C1CCCCC1,-6%,/,/,/,/,/
CCCCCNC(=O)CCCC(=O)NCCCCC,7%,/,/,/,/,/
CCOC(=O)c1c(C)[nH]c(C(=O)OCC(=O)Nc2ccc(Cl)cn2)c1C,344%,3%,1%,i,-6%,i
CCOc1cc(C2NN=C(c3ccc(C)cc3)S2)ccc1O (stereo unspecified),?,-7%,2%,?,18µM*,i
NC(=O)C(F)(F)C12OC3C4C5CC(C6C5C3C61)C42 (stereo unspecified),-19%,?,-6%[38.3 µM],i,21µM*,i
Cc1csc(NC(=O)CSc2ncnc3c2cnn3-c2ccccc2Cl)n1,/,21%,5%,?,22µM*,?
COc1ccc(-c2sc3cc4c(cc3c2C#CC2(O)CCCCC2)OCO4)cc1,?,-2%,17%,i,23µM*,i
CC1CCN(S(=O)(=O)c2ccc3nc(-c4ccccn4)cc(C(=O)NCCN(C)Cc4ccccc4)c3c2)CC1,162%,0%,4%,i,0.73µM*,?
C/C(=N\NC(=O)c1c[nH]c2ccccc12)c1ccco1,-5%[57.4 µM],2.9µM*,5%[38.3 µM],i,2.3µM*,i
Oc1ccc(-c2csc(Nc3cccc(O)c3)n2)cc1,40µM*,/,/,/,/,/
COc1ccc(CCNC(=O)CCc2c(C)nn(C)c2C)cc1OC,-6%,/,/,/,/,/
COc1ccc(Cl)cc1NC(=O)CN(C)C(=O)c1cccc(S(=O)(=O)N2CCN(C)CC2)c1,?,0%,1%,21µM*,11%,i
CCSc1nnc2c(n1)[nH]c1c(C)cccc12,-6%,10%,/,16µM*,-2%,?
Cc1ccc(OCCCN2C(=O)C(=O)c3cc(C)ccc32)cc1,?,23µM*,5%,i,21µM*,?
CC(=O)NNC(=S)Nc1ccccc1Cl,14%,/,/,/,/,/
O=S(=O)(c1ccccc1)N1CCN(C2CCN(Cc3ccccc3)CC2)CC1,8%,?,6%,i,26%,i
CCn1c(SCC(=O)Nc2ccc3c(c2)c2ccccc2n3CC)nnc1-c1ccco1,11µM*,5%,/,i,11%,i
SMILES,ALOX12 inh,SW480 rerep,PINK1 modulator,KB-V1 MDR tox,MCF10A rerep,KB-3-1 cytotox
Cc1ccc(SCCNC(=S)NC2CC2)cc1,-52%,/,/,/,/,/
Cc1cccc(C(=O)Oc2ccccc2/C=N/Nc2ccc([N+](=O)[O-])cc2)c1,?,13µM*,?,i,?,?
CCC(=O)NCCCNc1nc2c(C)cccc2cc1C#N,-5%,?,3%,?,-1%,i
CC(C)c1nnc(NC(=O)c2nc(S(=O)(=O)Cc3ccc(F)cc3)ncc2Cl)s1,-3%,1.3µM*,-2%,i,0.73µM*,?
O=C(COc1ccc(S(=O)(=O)NC2CCCCC2)cc1Cl)NCc1ccc2c(c1)OCO2,-3%,25%,-2%[38.3 µM],?,10%,i
Nc1cc(F)ccc1C(=O)OCc1cccc(Cl)c1,-33%,/,/,/,/,/
CC(OC(=O)/C(C#N)=C/c1ccc(N(C)C)cc1)C(=O)N(C)c1ccccc1 (stereo unspecified),-29%,4%,1%,18µM*,?,i
CC(C)CNC(=O)COC(=O)c1ccc(Br)cc1,-35%,/,/,/,/,/
COc1cc(Cl)ccc1C(=O)N[C@@H]1CN(c2ncccn2)C[C@H]1CN(C)C,38%,/,/,/,/,/
N#Cc1ccc(CSc2nnc(Cc3cccs3)n2Cc2ccco2)cc1,/,-2%,-1%,?,-13%,i
C#CC[N+](C)(C)CCCCCCCCCCCC,-2%,12µM*,-3%,i,26µM*,2.1µM*
Cc1c2ccccc2nc2ccccc12,0%,-5%,9%,i,-2%,i
Cn1cnc2c1c(=O)n(CC(=O)NC13CC4CC(CC(C4)C1)C3)c(=O)n2C,12%,/,/,/,/,/
COc1ccc2c(CN3CCCC(C(F)(F)F)C3)cc(=O)oc2c1 (stereo unspecified),-8%,/,/,/,/,/
N#Cc1nc(-c2ccc(S(=O)(=O)N3CCCC3)cc2)oc1NCCc1ccccc1,-31%,/,/,/,/,/
CCCOc1ccc(/C=C/c2[nH]c(=O)[nH]c(=O)c2[N+](=O)[O-])cc1OCC,-7%,?,?,i,?,i
COCCNC(=O)c1cnn2c(C(F)(F)F)cc(-c3ccc(C)cc3)nc12,-1%,-4%,0%,i,4%,i
Cc1ccc(-n2c(C3CCN(C(=O)Cc4ccc(Cl)cc4)CC3)n[nH]c2=O)cc1,-18%,/,/,/,/,/
CN(C)c1ccc(/C=N/NC(=O)c2cc(-c3ccc4c(c3)OCO4)n[nH]2)cc1,138%,?,5%,?,5.8µM*,?
Cc1ccc(Cn2c(=N)c(C(=O)NC3CCCC3)cc3c(=O)n4ccccc4nc32)cc1,/,1.6µM*,2%,i,?,i
Cc1cc(C)nc(NC(N)=NCCc2c[nH]c3ccccc23)n1,-13%,8%,0%,i,9%,?
O=C(Nc1ccc(F)cc1)c1nn(-c2ccc(F)cc2)c2c1CCC2,-32%,/,/,/,/,/
O=C(O)/C=C/c1csc2ccccc12,11%,/,/,/,/,/
